# “And” between values parts separate entries of the source, which are not always exact repeats. Equal entries are not always repeated.
# Experiments:
# [1] = biological target: RAF proto-oncogene serine/threonine-protein kinase (Homo sapiens) (UniProt P04049); details: at 1 µM;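 also: values are the mean percent inhibition of CRAF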
# [2] = biological target: T1, Interleukin-1 receptor-associated kinase 4 (Homo sapiens) (UniProt Q9NWZ3); details: at 0.1 µM
# T1 sequence (whole entry): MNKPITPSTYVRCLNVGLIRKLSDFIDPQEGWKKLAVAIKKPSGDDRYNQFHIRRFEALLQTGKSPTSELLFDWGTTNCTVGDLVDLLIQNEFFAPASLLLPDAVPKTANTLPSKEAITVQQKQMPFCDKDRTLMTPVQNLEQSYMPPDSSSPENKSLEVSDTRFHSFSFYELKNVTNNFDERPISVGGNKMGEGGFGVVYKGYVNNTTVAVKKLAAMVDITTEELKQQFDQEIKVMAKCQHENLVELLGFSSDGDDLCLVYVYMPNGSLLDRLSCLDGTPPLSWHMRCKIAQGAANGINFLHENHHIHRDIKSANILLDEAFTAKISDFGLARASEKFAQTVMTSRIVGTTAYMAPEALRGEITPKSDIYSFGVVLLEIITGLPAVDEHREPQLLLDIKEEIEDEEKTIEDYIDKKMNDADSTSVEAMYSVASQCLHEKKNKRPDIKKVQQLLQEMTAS
# [3] = biological target: T1, Interleukin-1 receptor-associated kinase 4 (Homo sapiens); details: at 1 µM
# [4] = biological target: Leucine-rich repeat serine/threonine-protein kinase 2 (Homo sapiens) (UniProt Q5S007); details: at 0.1 µM
# Leucine-rich repeat serine/threonine-protein kinase 2 (Homo sapiens), sequence (Q5S007 whole entry): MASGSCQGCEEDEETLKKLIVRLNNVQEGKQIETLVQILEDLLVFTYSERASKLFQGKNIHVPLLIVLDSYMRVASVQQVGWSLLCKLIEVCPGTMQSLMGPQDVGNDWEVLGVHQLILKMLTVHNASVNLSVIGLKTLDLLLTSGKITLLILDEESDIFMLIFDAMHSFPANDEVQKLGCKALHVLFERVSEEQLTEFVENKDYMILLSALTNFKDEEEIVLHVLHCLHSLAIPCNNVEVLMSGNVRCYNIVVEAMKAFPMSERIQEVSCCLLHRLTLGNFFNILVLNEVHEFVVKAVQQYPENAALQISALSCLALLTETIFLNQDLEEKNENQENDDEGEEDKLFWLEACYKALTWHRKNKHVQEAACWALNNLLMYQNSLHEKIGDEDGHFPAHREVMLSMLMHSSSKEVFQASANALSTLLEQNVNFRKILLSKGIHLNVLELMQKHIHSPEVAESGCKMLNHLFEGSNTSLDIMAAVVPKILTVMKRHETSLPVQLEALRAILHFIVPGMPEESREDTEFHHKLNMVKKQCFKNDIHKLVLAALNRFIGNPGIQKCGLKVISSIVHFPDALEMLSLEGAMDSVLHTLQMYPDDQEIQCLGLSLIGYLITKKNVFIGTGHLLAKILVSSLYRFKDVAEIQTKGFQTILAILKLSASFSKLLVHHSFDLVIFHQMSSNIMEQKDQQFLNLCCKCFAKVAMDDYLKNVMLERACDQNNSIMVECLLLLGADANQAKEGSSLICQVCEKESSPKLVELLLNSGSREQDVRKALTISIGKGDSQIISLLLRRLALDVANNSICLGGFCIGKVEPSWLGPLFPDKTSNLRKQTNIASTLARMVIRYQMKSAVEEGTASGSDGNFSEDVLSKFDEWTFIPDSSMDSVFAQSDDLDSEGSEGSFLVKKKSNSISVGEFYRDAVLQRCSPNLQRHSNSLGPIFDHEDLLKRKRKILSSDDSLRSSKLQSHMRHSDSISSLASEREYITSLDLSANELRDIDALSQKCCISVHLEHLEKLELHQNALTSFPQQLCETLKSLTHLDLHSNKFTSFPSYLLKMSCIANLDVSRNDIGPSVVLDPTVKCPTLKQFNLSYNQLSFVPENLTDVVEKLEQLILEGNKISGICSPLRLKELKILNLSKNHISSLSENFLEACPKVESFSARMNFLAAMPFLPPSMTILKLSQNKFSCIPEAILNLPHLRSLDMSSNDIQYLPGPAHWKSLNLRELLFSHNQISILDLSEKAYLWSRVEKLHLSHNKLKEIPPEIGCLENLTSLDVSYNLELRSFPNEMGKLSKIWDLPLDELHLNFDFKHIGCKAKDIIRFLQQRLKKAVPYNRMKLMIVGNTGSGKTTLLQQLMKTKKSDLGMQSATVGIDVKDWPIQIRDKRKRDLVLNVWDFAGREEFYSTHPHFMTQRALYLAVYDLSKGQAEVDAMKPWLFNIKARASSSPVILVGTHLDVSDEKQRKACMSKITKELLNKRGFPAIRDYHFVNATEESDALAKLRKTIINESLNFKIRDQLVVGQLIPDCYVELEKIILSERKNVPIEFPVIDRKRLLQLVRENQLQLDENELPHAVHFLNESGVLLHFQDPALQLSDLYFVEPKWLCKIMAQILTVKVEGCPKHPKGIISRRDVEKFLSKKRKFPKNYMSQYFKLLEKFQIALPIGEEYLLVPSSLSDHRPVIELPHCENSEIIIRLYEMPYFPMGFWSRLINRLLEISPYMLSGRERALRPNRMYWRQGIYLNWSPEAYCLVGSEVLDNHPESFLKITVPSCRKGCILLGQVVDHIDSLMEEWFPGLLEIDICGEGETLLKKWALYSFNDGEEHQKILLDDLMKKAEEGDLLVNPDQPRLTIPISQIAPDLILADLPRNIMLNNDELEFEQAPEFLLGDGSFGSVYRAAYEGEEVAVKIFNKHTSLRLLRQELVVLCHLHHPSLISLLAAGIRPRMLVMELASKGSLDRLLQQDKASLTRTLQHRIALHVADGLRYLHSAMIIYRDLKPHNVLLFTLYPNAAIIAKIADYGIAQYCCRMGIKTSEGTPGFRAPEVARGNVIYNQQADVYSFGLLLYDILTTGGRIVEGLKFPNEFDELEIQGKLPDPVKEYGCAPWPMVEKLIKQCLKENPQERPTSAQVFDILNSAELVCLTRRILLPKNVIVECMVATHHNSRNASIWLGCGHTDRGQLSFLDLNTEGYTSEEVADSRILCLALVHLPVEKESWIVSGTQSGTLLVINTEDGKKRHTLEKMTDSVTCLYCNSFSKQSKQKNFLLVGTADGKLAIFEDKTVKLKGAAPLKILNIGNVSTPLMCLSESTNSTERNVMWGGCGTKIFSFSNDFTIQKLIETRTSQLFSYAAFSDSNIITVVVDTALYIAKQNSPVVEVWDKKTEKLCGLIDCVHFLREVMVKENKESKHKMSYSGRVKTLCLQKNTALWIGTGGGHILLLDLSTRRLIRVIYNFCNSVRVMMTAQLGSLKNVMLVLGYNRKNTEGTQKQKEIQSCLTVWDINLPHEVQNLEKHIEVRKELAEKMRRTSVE
# [5] = biological target: Leucine-rich repeat serine/threonine-protein kinase 2 (Homo sapiens) (UniProt Q5S007); details: at 1 µM
# [6] = test system: Leucine-rich repeat serine/threonine-protein kinase 2 (Homo sapiens), Q5S007 [G2019S]; details: at 0.1 µM
# Leucine-rich repeat serine/threonine-protein kinase 2 (Homo sapiens), Q5S007 [G2019S], sequence (Q5S007 whole entry G2019S): as the sequence (Q5S007 whole entry) above, with G2019S counted along it
# [7] = test system: Leucine-rich repeat serine/threonine-protein kinase 2 (Homo sapiens), Q5S007 [G2019S]; details: at 1 µM
# RAF proto-oncogene serine/threonine-protein kinase (Homo sapiens), sequence (P04049 whole entry): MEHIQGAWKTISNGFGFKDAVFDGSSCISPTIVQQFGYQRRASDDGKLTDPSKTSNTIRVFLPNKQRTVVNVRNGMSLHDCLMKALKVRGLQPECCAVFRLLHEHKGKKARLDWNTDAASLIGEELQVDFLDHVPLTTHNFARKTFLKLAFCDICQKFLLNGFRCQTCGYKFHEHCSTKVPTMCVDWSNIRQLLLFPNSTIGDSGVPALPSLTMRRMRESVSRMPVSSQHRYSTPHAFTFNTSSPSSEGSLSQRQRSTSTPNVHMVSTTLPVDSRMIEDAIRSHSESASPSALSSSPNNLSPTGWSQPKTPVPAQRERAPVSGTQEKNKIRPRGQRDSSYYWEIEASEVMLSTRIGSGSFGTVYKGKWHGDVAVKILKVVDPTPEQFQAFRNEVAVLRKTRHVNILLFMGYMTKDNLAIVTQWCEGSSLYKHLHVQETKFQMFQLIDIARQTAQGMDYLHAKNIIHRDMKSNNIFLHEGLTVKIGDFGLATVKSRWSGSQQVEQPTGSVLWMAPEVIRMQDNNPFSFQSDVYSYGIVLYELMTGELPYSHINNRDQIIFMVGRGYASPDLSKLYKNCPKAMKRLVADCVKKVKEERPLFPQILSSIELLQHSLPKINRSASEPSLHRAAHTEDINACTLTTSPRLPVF
SMILES,inhibition [1],inhibition [2],inhibition [3],inhibition [4],inhibition [5],inhibition [6],inhibition [7]
COc1ccc(-c2nn3ncccc3c2-c2ccnc(Nc3ccc(F)c(F)c3)n2)cc1,-4.25%,-0.54%,1.76%,5.52%,9.6%,6.22%,7.92%
COc1cc(Nc2ncc(-c3ccccc3)o2)cc(OC)c1,-1.38%,2.03%,2.83%,0.94%,6.82%,2.33%,12.5%
CS(=O)(=O)CCNCc1ccoc1-c1ccc2ncnc(Nc3ccc(OCc4ccccc4)cc3)c2c1,-1.65%,0.62%,1.15%,1.37%,3.82%,2.44%,2.57%
c1ccc(-c2n[nH]cc2-c2ccnc(-c3ccc(OCCn4ccnc4)cc3)c2)nc1,-2.1%,4.92%,0.82%,0.79%,7.44%,3.12%,14.5%
Nc1nonc1-c1nc2cnccc2n1C1CC1,5.43% and 2.92%,-0.18% and 2.38%,2.91% and 1.65%,8.81% and 0.08%,15.4% and 10.4%,13.3% and 5.33%,44.6% and 35%
Cc1ccc(-c2cc3c(NC(=O)C4CC4)ncnc3o2)cc1,-2.51%,-1.3%,2.26%,9.7%,12.2%,9.7%,16.6%
COc1c(C(N)=O)cc(-c2ccc(Cl)cc2)cc1-c1ccc(S(N)(=O)=O)cc1,1.44%,1.96%,1.85%,-0.34%,6.11%,3.53%,9.4%
CN(C)CCNC(=O)Nc1ccc(N(C)c2ccnc(Nc3ccc(CS(C)(=O)=O)cc3)n2)cc1,-0.82%,-4.3%,2.15%,4.46%,11.5%,6.1%,23%
CCCNc1cccc(-n2ncc3c(N/N=C/c4ccncc4)ncnc32)c1,-3.81%,2.03%,0.71%,3.27%,12.2%,5.55%,37.8%
COc1cc(N2CCN(C(C)C)CC2)ccc1Nc1nc(Nc2cccc(F)c2C(=O)O)c2cc[nH]c2n1,0.19%,2.04%,2.25%,6.61%,16.3%,19%,59.3%
O=C(Nc1n[nH]c2nnc(-c3cccnc3)cc12)C1CC1,-3.13%,-0.42%,-0.13%,0.99%,4.69%,2.42%,5.79%
CNC(=O)c1sc(-n2cnc3cc(OC)c(OC)cc32)cc1OCc1ccccc1C(F)(F)F,0.72%,2.12%,1.97%,2.86%,9.7%,3.5%,7.21%
COc1cccc(Nc2nccc(-c3cnn4ncccc34)n2)c1,-1.47%,0.48%,11.1%,9.98%,21.1%,13.3%,54.8%
COC(=O)Nc1nc2ccc(Oc3ccc(NC(=O)Nc4cc(C(F)(F)F)ccc4F)cc3)cc2s1,60.1%,1.94%,0.25%,17.4%,48.5%,9.18%,37.8%
CC1=C(C(=O)Nc2ccc3[nH]ncc3c2)C(c2ccc(F)cc2)N=C(c2ccc(C(F)(F)F)nc2)N1 (configuration not stated),-4.26%,-2.11%,0.95%,2.81%,7.24%,5.04%,26%
CCS(=O)(=O)c1ccc(OC)c(Nc2ncc(-c3cccc(C(C)=O)c3)o2)c1,8.87%,-3.46%,1.19%,0.47%,4.65%,2.77%,11.8%

SMILES,inhibition [1],inhibition [2],inhibition [3],inhibition [4],inhibition [5],inhibition [6],inhibition [7]
Cc1c2ccc(N(C)c3ccnc(Nc4cccc(S(N)(=O)=O)c4)n3)cc2nn1C,41%,4.14%,3.25%,0.45%,9.99%,1.58%,12.6%
CCn1c(-c2nonc2N)nc2cncc(C(=O)NCCNC)c21,0.85%,2.49%,3.05%,6.11%,28.8%,13%,51.8%
OCCCNc1nccc(-c2c(-c3ccc(F)cc3)nn3cc(C(F)(F)F)ccc23)n1,-7.33%,-1.58%,1.48%,5.02%,7.46%,2.62%,7.85%
Fc1ccc(Nc2nccc(-c3c(-c4ccc(C(F)(F)F)cc4)nn4ncccc34)n2)cc1F,1.86%,-4.78%,1.81%,5.42%,7.08%,5.93%,10.4%
CCN1CCC(C(=O)Nc2n[nH]c3nnc(-c4cccc(F)c4F)cc23)CC1,-2.59%,0.27%,0.13%,1.99%,3.27%,2.15%,1.7%
NS(=O)(=O)c1ccc(N/N=C2\C(=O)Nc3cccc(CCc4ccncc4)c32)cc1,-2.61%,-0.38%,0.01%,6.21%,9.58%,8.14%,12.9%
CS(=O)(=O)CCNCc1ccc(-c2ccc3ncnc(Nc4ccc(OCc5cccc(C(F)(F)F)c5)cc4)c3c2)o1,-2.29%,2.1%,3.11%,1.61%,5.55%,4.24%,7.8%
Cn1c(-c2nonc2N)nc2cnccc21,8.87%,3.47%,1.21%,2.89%,10.6%,4.16%,20.5%
c1cnn2ncc(-c3ccnc(NCCCN4CCOCC4)n3)c2c1,-5.16%,2.04%,1.39%,1.69%,1.57%,2.1%,5.03%
CCS(=O)(=O)c1ccc(OC)c(Nc2ncc(-c3cccc(F)c3)o2)c1,-3.37%,2.36%,5.42%,2.2%,14.5%,6.1%,27.9%
N#Cc1cccc(Nc2ncc(-c3ccccc3)o2)c1,-0.15%,2.82%,0.78%,1.01%,2.11%,1.64%,4.25%
COc1ccc(Nc2ncc(-c3ccccc3)o2)cc1OC,3.96%,2.27%,2.28%,1.05%,13.2%,3.5%,22.9%
O=C(O[C@H]1CN[C@H](C#Cc2cc3ncnc(Nc4ccc5c(ccn5Cc5cc(F)ccc5F)c4)c3s2)C1)N1CCOCC1,-3.01%,3.45%,2.43%,3.48%,6.3%,3.23%,5.91%
O=C(O[C@H]1CN[C@H](C#Cc2cc3ncnc(Nc4ccc(OCc5cccc(F)c5)c(Cl)c4)c3s2)C1)N1CCOCC1,0.51%,1.13%,2.48%,2.8%,7.32%,4.61%,8.39%
NC(=O)c1ccc2c(-c3ccnc(NCCCO)n3)c(-c3ccc(F)cc3)nn2c1,-4.3%,1.46%,2.22%,5.47%,7.44%,6.54%,9.18%

# Source: ChEMBL document CHEMBL1961873, “Compounds: GSK PKIS; Assays: Nanosyn kinase panel” (2012)
